Measured values: PubChem BioAssay AID651784 (National Center for Advancing Translational Sciences (NCATS), 2012)
“And” between values parts separate entries of the source, which are not always exact repeats. Equal entries are not always repeated. Records with an inconclusive call do not appear. The source made the active and inactive calls. Calls come from the whole dose curve; as a rule, active = well fitted inhibition curve with a large enough effect; inconclusive = small, poorly fitted or top-dose-only effect; inactive = no such curve, though single readings can be large or run the other way.

experiment: Acumen qHTS Assay for Inhibitors of the mTORC1 Signaling Pathway in MEF (Tsc2-/-, p53-/-) Cells: Hit Validation; settings: Acumen imaging; activity change, negative = inhibition: at 37.3 µM (top of the series);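 note: phospho-rpS6 Ser235/236 immunofluorescence normalized to propidium iodide cell count; nearly all actives have a fitted effect of over 65% in size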;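 for activity change, negative = inhibition: cells exposed to compound for 24 hours; plate controls were DMSO for no effect and 7.5 nM rapamycin control for full effect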
Potency is the fitted concentration of half-maximal effect.

Structure (SMILES)	activity change, negative = inhibition	Potency
CC[C@H](CO)Nc1nc(NCc2ccccc2)c2ncn(C(C)C)c2n1	-22.4%	–
COc1ccc(CCNC(=O)c2ccc3c(c2)N(Cc2ccccc2)CCS3)cc1OC	–	5.21 µM (active)
O=C(Nc1ccc(F)c(F)c1)c1ccc(F)c(S(=O)(=O)N2CCC3(CC2)OCCO3)c1	–	10.4 µM (active)
CCOc1ccc(S(=O)(=O)N(C(=O)c2ccncc2)c2ccc3oc(C)c(C(=O)OC)c3c2)cc1	–	3.69 µM (active)
Cc1ccccc1CN1C(=O)C(O)(CC(=O)c2ccccc2)c2cc(Cl)ccc21 (stereo not drawn)	-65.2%	–
COc1ccc(CNC(=O)c2nc(S(=O)(=O)Cc3ccccc3)ncc2Cl)cc1	-99.8%	–
CCCCN1C(=O)C(O)(c2c(C)[nH]c3ccccc23)c2cc(Br)ccc21 (stereo not drawn)	-47%	–
COc1ccc(NC(=O)CCS(=O)(=O)c2nc(-c3cccs3)cc(C(F)(F)F)n2)cc1OC	-87.3%	–
CCS(=O)(=O)c1ncc(Cl)c(C(=O)Nc2ccccc2)n1	–	1.31 µM (active)
COc1ccccc1N1CCN(C(=O)c2cnc(N3CCCCC3)c3ccccc23)CC1	–	0.927 µM (active)
Cc1ccccc1Oc1nc2ccccn2c(=O)c1/C=C(\C#N)c1nc2ccccc2[nH]1	2.47%	–
O=C(CC1(O)C(=O)N(CCc2ccccc2)c2ccc(Br)cc21)c1ccccc1O (stereo not drawn)	–	6.56 µM (active)
Cc1cccn2c(Nc3ccccc3)c(-c3cccs3)nc12	26.1%	–
CCC1CN(C(=O)NCc2ccc(F)cc2)c2cc(C)ccc2O1 (stereo not drawn)	0.784%	–
Cc1cc(C)c(/C=C2\C(=O)Nc3ccccc32)[nH]1	0.812% and 7.57%	–
Cc1nn(C(C)C(=O)NC2CCC(C)CC2)c(=O)c2c1sc1ccccc12 (stereo not drawn)	-5.69%	–
COc1ccccc1C1C=C(c2ccc(Cl)cc2)Nc2nc(-c3ccc(Cl)cc3)nn21 (stereo not drawn)	-9.46%	–
O=C(Nc1ccc2oc(-c3cc(Br)ccc3Cl)nc2c1)c1cc2ccccc2o1	-105%	–
CCOC(=O)N1CCN(Cc2nc3cc(NC(=O)c4ccccc4OC)ccc3n2C(C)C)CC1	-28.8%	–

Structure (SMILES)	activity change, negative = inhibition	Potency
O=C(Nc1cccc(NC(=O)c2ccccc2Cl)c1)c1cccc(Br)c1	-1.41%	–
CCc1nn(CC(=O)NCc2ccccc2)c(=O)c2cccn12	5.81%	–
Cc1ccc(-n2c(=O)c3ccc(C(=O)NCc4ccco4)cc3n(Cc3ccc(Cl)cc3)c2=O)cc1	–	9.27 µM (active)
Cc1ccc(S(=O)(=O)c2nc(-c3cccs3)oc2SCC(=O)Nc2cc(C)cc(C)c2)cc1	-132%	–
Cc1ccc(NC(=O)CCNS(=O)(=O)c2cccc3nonc23)cc1Cl	5.73%	–
CCOc1ccccc1NC(=O)N(Cc1ccc(F)cc1)C1CCN(CC)CC1	-15.8%	–
CCN(CC)CCn1c(=N)n(CCOc2ccccc2Cl)c2ccccc21	-149%	–
O=C(Cn1c(=O)n(Cc2ccc3c(c2)OCO3)c(=O)c2ccc(C(=O)NC3CCCCC3)cc21)Nc1ccccc1F	-94.5%	–
COc1ccc(N(Cc2ccccc2)C(=O)c2nc(S(C)(=O)=O)ncc2Cl)cc1	–	1.85 µM (active)
COc1ccc(-c2nc3cc(NC(=O)Cc4ccc(Cl)cc4)ccc3o2)cc1OC	-60.1%	–
COc1ccc(Oc2nc3c(C)cccn3c(=O)c2/C=C(\C#N)c2nc3ccccc3[nH]2)cc1	11.5%	–
Cc1ccc(C(=O)CC2(O)C(=O)N(Cc3ccccc3)c3ccc(Br)cc32)cc1 (stereo not drawn)	–	11.7 µM (active)
COc1ccc(-c2cc(C(F)(F)F)nc(S(=O)(=O)CCCC(=O)Nc3ccccc3C(F)(F)F)n2)cc1OC	–	13.1 µM (active)
CCOC(=O)C1CCN(C(=O)CSc2c3c(nc4ccc(Cl)cc24)CCCC3)CC1	-5.08%	–
COc1cc2ncnc(Nc3ccc(F)c(Cl)c3)c2cc1OCCCN1CCOCC1	-7.44%	–
COc1ccc(S(=O)(=O)Nc2ccc3oc4c(c3c2)CCCC4)cc1	1.17%	–
Cc1cccc(C(=O)Nc2c(C(=O)NCc3ccc(Cl)cc3)sc3nc(C)cc(C)c23)c1	-92.4%	–
CCn1c(CC2C(=O)N(C)c3ccc(Br)cc32)nc2ccccc2c1=O (stereo not drawn)	-27%	–
O=C(NCc1ccccc1)c1nc(S(=O)(=O)Cc2ccccc2)ncc1Cl	–	5.85 µM (active)
